In PubChem BioAssay AID1852 (Sanford-Burnham Center for Chemical Genomics, 2009):
About 1,100 (44%) of roughly 2,500 compounds were called active. The set was probably picked from earlier hits. The list shows a part of the results. Values without a mark were called inactive.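 The calls were made as follows: active = inhibition above 50% at 4 µM in the single-point screen; inactive = inhibition of 50% or less.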

Experiment: blockers of TNF-a NF-kB luciferase induction – cell-based, HEK293T NF-kB-Luc, luminescence, selectivity assay for NOD1/NOD2 signaling inhibitor project, primary screen (AID 1852)
Conditions: TNF-a induced, 14 h, at 4 µM, hits give high values
`Cc1ccc(OCCCCn2cnc3ccccc32)cc1` showed an inhibition of 26.7%.
Work on `CC(C)n1c(SCC(=O)N2CCCCC2)nc2c1c(=O)n(C)c(=O)n2C` yielded an inhibition of 40.9%.
For `COc1ccc(OC)c(CCNC(=O)C(C)n2nc(C)c3c(C)n(-c4ccc(C)cc4)nc3c2=O)c1` (centres undefined), the inhibition was 49.3%.
With `CC(=O)n1cc(N(C(=O)CCl)c2ccccc2)c2ccccc21` the inhibition was 95.3% (active).
Compound `COc1ccccc1N1CCN(C(=S)Nc2ccc3nc(N4CCOCC4)cc(C)c3c2)CC1` has an inhibition of 38.6%.
For `O=C(c1ccc2c(c1)CCN2S(=O)(=O)c1ccccc1)N1CCN(c2ccc(F)cc2)CC1`, the inhibition was 65.3% (active).
In the case of `CCN(CC(=O)Nc1ccc([N+](=O)[O-])cc1OC)c1ccccc1`, the inhibition is reported as -39%.
In the case of `CCNC(=O)/C(C#N)=C/c1c(N2CCN(c3cccc(Cl)c3)CC2)nc2c(C)cccn2c1=O`, the inhibition is reported as -19.8%.
In the case of `O=C(OCn1ncc(Cl)c(Cl)c1=O)c1ccccc1Cl`, the inhibition is reported as 94.2% (active).
Compound `COc1ccccc1COc1ccc2c(C)c(CCC(=O)O)c(=O)oc2c1C` has an inhibition of 5.6%.
For `COc1ccc(C2C(C(=O)N3CCOCC3)CCC(=O)N2c2ccc(OC)cc2)cc1` (centres undefined), the inhibition was 17.2%.
Compound `Cc1nc2c(-c3ccc(Cl)cc3)cnn2c(N)c1-c1ccc(F)cc1` has an inhibition of -246%.
In the case of `CCCCCCCCC[n+]1cccc2c3ccccc3ccc21`, the inhibition is reported as 83.9% (active).
Work on `CC1=C(C(=O)NC2CCCc3c2cnn3-c2ccc(F)cc2F)OCCO1` (centres undefined) yielded an inhibition of 40.2%.
`O=C(Nc1ccc(S(=O)(=O)N2CCOCC2)cc1)c1cc(-c2cc(Cl)ccc2O)n[nH]1` showed an inhibition of -2.1%.
Work on `CC1(C)CC(=O)C2=C(C1)Oc1nc3ccccc3cc1C2C(C#N)C#N` (centres undefined) yielded an inhibition of 29.6%.
In the case of `Cc1nc2ccccc2c2oc(C(=O)NCC3COc4ccccc4O3)cc12` (centres undefined), the inhibition is reported as 39.3%.
In the case of `CC1(C)N=C(N)N=C(N)N1c1ccc(OCCCOc2ccccc2)c(Cl)c1`, the inhibition is reported as 59.9% (active).
With `Cc1nn(Cc2ccc(Cl)cc2)c(C)c1NC(=O)c1noc2c1CCc1ccccc1-2` the inhibition was 105% (active).
Compound `CC(C(=O)N1CCN(c2ccccc2F)CC1)c1ccc([N+](=O)[O-])cc1` (centres undefined) has an inhibition of -32.5%.
For `Cc1ccn2cc(-c3cc4ccccc4oc3=O)nc2c1`, the inhibition was -79.5%.
In the case of `O=c1c2c(nc3c(-c4cccc(Br)c4)c[nH]n13)CCCC2`, the inhibition is reported as 83% (active).
For `N#CCc1ccc(NC(=O)c2ccc(CN3CCc4ccccc4C3)cc2)cc1`, the inhibition was 58.1% (active).
`Cc1nnc(Sc2nc3ccccc3o2)c2ccccc12` gave an inhibition of 45.3%.
With `O=S1(=O)C=C(Sc2nnc(-c3ccccc3)o2)c2ccccc21` the inhibition was 70.6% (active).
`CCOc1ccc(C(=O)NC2CCN(C(=O)Nc3ccccc3OC)CC2)cc1` showed an inhibition of 14.2%.
In the case of `COc1ccc(CC(=O)Nc2ccncc2Cl)cc1`, the inhibition is reported as 54% (active).
In the case of `Cc1cc(NC(=O)c2cccs2)n(-c2nc3ccccc3[nH]2)n1`, the inhibition is reported as 35.4%.
With `COc1cccc(C(=O)Nc2ccc3nc(N4CCN(c5ncccn5)CC4)cc(C)c3c2)c1OC` the inhibition was 101% (active).
`CCCCn1c(SCC(=O)N2CCN(c3ccccc3)CC2)nc2ccsc2c1=O` showed an inhibition of 28.9%.
With `O=C(NCc1ccco1)c1nc2c(nnn2Cc2ccccc2Cl)c(=O)[nH]1` the inhibition was 78.4% (active).
With `COc1ccc2cc3c(N)nn(C(=O)c4ccc(Cl)c([N+](=O)[O-])c4)c3nc2c1` the inhibition was 43.3%.
With `Cc1cc(C(=O)N/N=C/c2ccc([N+](=O)[O-])s2)c2ccccc2n1` the inhibition was 37.2%.
In the case of `Cc1cc(C(=O)N/N=C/c2cc(Br)ccc2OC(=O)c2ccccc2)n[nH]1`, the inhibition is reported as 91.1% (active).
For `COc1ccc(-c2n(CC(=O)OC3CC(C)CCC3C(C)C)c3ccccc3[n+]2C)cc1` (centres undefined), the inhibition was 74.8% (active).
For `CCN(C(=O)c1cnc(N2CCN(c3ncccn3)CC2)c2ccccc12)c1cccc(Cl)c1`, the inhibition was 46.7%.
With `COc1cc(/C=C2/SC(=Nc3ccc(O)cc3)NC2=O)ccc1O` the inhibition was 89.8% (active).
For `CN(Cc1ccccc1)C(=S)NC(=O)c1ccc(-c2ccccc2)cc1`, the inhibition was 105% (active).
With `O=C(Oc1cc2oc(=O)cc(-c3ccccc3)c2cc1Cl)C1CCCCC1` the inhibition was 77.6% (active).
In the case of `CCN(CC)S(=O)(=O)c1ccc(Oc2ccc(S(=O)(=O)N(CC)CC)cc2)cc1`, the inhibition is reported as 70.1% (active).
In the case of `O=C(CN1CCCCCC1)Nc1ccc(Br)cn1`, the inhibition is reported as -21.9%.
`Cc1cccc(NC(=O)CCNC(=O)c2ccc(Br)cc2)c1C` gave an inhibition of -6.4%.
For `CCCOc1cccc(-c2cc(C(=O)N/N=C/c3ccccn3)c3ccccc3n2)c1`, the inhibition was 102% (active).
In the case of `Cc1c(Cl)cccc1NC(=S)N=Nc1c(O)n(CN2CCOCC2)c2ccccc12`, the inhibition is reported as 70.8% (active).
In the case of `COc1ccc(C(C)=O)cc1COC(=O)c1cc2ccccc2cc1O`, the inhibition is reported as 12.5%.
For `O=C(Nc1ccc(Cl)cn1)c1ccc(Br)c(S(=O)(=O)N2CCCCC2)c1`, the inhibition was 39.5%.
With `O=C1N(Cc2cccc(Cl)c2)C[C@@H]2C[C@@H](c3cccn3-c3cccnc3)N3CCC[C@@]123` the inhibition was 4.8%.
Compound `Clc1c(Cl)c(Cl)c2n[nH]nc2c1Cl` has an inhibition of 26.8%.
With `Cc1ccc(Cl)cc1N1CCN(C(=O)c2cc3c(=O)[nH]c4ccccc4c3n2C)CC1` the inhibition was 89.7% (active).
`COc1cc(/C=C/C(=O)c2ccc(C)cc2)ccc1OCC#N` gave an inhibition of 19.5%.
For `CC(=O)NC(c1ccccc1)c1cc([N+](=O)[O-])c2cccnc2c1O` (centres undefined), the inhibition was 99.5% (active).
Work on `CC(C)(C)c1ccc(C(=O)Nc2sc3c(c2C(=O)O)CCC3)cc1` yielded an inhibition of -51.1%.
With `CC(=O)NC(c1ccc(C)cc1)c1cc(Cl)c2cccnc2c1O` (centres undefined) the inhibition was 77.9% (active).
Compound `COc1ccc(-c2nnc(Sc3nc4ccccc4o3)c3ccccc23)cc1` has an inhibition of -25.6%.
In the case of `C/C(=N\NC(=O)c1nnn(-c2nonc2N)c1CN(C)c1ccccc1)c1ccccn1`, the inhibition is reported as -26.2%.
Work on `Cc1ccccc1NC(=O)COC(=O)c1ccc(S(C)(=O)=O)c([N+](=O)[O-])c1` yielded an inhibition of 13%.
`Cc1ccccc1C(=O)N1CCN(c2ccc(NC(=O)c3ccc4c(c3)OCCO4)cc2)CC1` showed an inhibition of -3.1%.
`O=C(c1ccc(S(=O)(=O)N2CCCCC2)cc1)N1CCN(CCN2C(=O)c3cccc4cccc(c34)C2=O)CC1` showed an inhibition of 31%.
For `Cc1ccc(NC(=O)c2cnc(N3CCN(c4ccccn4)CC3)c3ccccc23)c(Br)c1`, the inhibition was 99.8% (active).
For `O=c1c(Cl)c(Cl)cnn1Cc1nnc(-c2ccccc2Br)o1`, the inhibition was 108% (active).
`Cc1nn(-c2ccccc2)c(Cl)c1CN(C(=O)CCl)c1cccc2ccccc12` showed an inhibition of 14.9%.
`CCN(CC)S(=O)(=O)c1cccc(NC(=O)c2ccc(Br)cc2)c1` gave an inhibition of 27.5%.
For `COc1ccc(NC(=O)/C(Cl)=C(/Cl)S(=O)Cc2ccccc2Cl)cn1` (centres undefined), the inhibition was 98.2% (active).
Work on `Cc1onc(-c2c(F)cccc2Cl)c1C(=O)Nc1nnc(C(F)(F)F)s1` yielded an inhibition of 48.9%.
For `O=C(Nc1nc(-c2ccccn2)cs1)Nc1ccc(F)cc1F`, the inhibition was 82.1% (active).
Compound `CCc1nnc(NC(=O)c2ccc(Cl)c(S(=O)(=O)N3CCc4ccccc4C3)c2)s1` has an inhibition of 31.8%.
In the case of `Cc1ccccc1-c1cc(C(=O)Nc2sc(C(=O)OC(C)C)c(C)c2C#N)c2ccccc2n1`, the inhibition is reported as 94.3% (active).
With `Cc1cc(OCc2ccc(C(=O)Nc3ccc(C(=O)O)cc3)o2)ccc1Cl` the inhibition was -32.8%.
For `O=C(Nc1cccc(S(=O)(=O)N2CCCCC2)c1)c1ccccc1NS(=O)(=O)c1ccc(F)cc1`, the inhibition was 87% (active).
With `Cc1c(C#N)c(NC(=O)CCl)n(Cc2ccccc2)c1C` the inhibition was 95.9% (active).
With `O=S(=O)(NCC1CCCO1)c1ccc(-c2ccc(S(=O)(=O)NCC3CCCO3)cc2)cc1` (centres undefined) the inhibition was 34.8%.
With `CCc1cc(C(=O)N/N=C/c2ccc(O)cc2O)c2ccccc2n1` the inhibition was 50.7% (active).
With `CC1CCc2c(sc(NC(=O)CSc3ncn[nH]3)c2C#N)C1` (centres undefined) the inhibition was 68.2% (active).
For `Cc1oc2c(c1C(=O)NCc1cccnc1)C(=O)c1ccccc1C2=O`, the inhibition was 97.7% (active).
Compound `COc1ccc(S(=O)(=O)c2c(O)cc(C)c(NS(=O)(=O)c3ccccc3)c2C)cc1` has an inhibition of 46.9%.
With `CN(c1ccc(C(=O)Nc2ccccc2C(=O)N2CCOCC2)cc1)S(C)(=O)=O` the inhibition was 16.2%.
In the case of `Cc1cc(C(=O)Nc2ccc(Cl)cc2)c(C)n1-c1ccccc1`, the inhibition is reported as 56.3% (active).
With `Cc1ccccc1-n1nnnc1Sc1nnnn1-c1ccccc1` the inhibition was 75.4% (active).
Work on `COc1ccc2c(c1)oc(=O)c1ccccc12` yielded an inhibition of -18.4%.
`Cc1ccccc1C(=O)N1CCN(c2ccccn2)CC1` gave an inhibition of 48.2%.
Work on `Cc1ccc(-c2nnc(SCC(=O)Nc3ccccc3F)o2)cc1` yielded an inhibition of 37.8%.
For `O=C(Nc1nc(-c2ccccn2)cs1)c1cc(Cl)ccc1[N+](=O)[O-]`, the inhibition was 105% (active).
For `COc1ccc(S(=O)(=O)Nc2ccccc2C(=O)Nc2nc(-c3ccc(F)cc3)cs2)cc1OC`, the inhibition was 81.4% (active).
Work on `CCOC(=O)CSc1n[nH]c(NC(=O)CC)n1` yielded an inhibition of -7.7%.
With `Cc1nn(-c2cccc(Cl)c2)c2nc(C(F)(F)F)[nH]c(=O)c12` the inhibition was 58.8% (active).
`Cc1ccc(NC(=O)c2ccc(S(=O)(=O)NCC3CCCO3)cc2)cc1C` (centres undefined) gave an inhibition of 4.7%.
For `Cc1cccc(-n2ncc3c2CCCC3NC(=O)C2(C(N)=O)CC2)c1C` (centres undefined), the inhibition was 29.3%.
`C=CCNc1ncnc2ccc(Br)cc12` showed an inhibition of 25.1%.
Compound `Cc1ccccc1-n1cnc2c(sc3nc(N4CCOCC4)c4c(c32)CCCC4)c1=O` has an inhibition of 18.7%.
